Compounds with a hit are over-represented: about 9.2% of the library has one in this group of screens.
LMNA splice mod = changes lamin A minigene splicing in HeLa cells | Potency, µM (series often up to 46.1 µM), hits mostly inhibitors | 0.01% of 200,000 active | HeLa LMNA splicing GFP/RFP minigene ratio, 48 h; active = well fitted inhibition curve with a large enough effect in the signal ratio, with a control signal flat, not every such curve was filed as active; inconclusive = small, poorly fitted or top-dose-only effect, or effect the other way, or a change in a side signal; the % refers to the signal ratio
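S3 HeLa cells stably expressing lamin A-EGFP splicing minigene plus DsRed2, 600 cells/well, 48 h compound exposure at 37C. Laser-scanning cytometry; analysed as GFP (500-530 nm)/RFP (575-640 nm) total intensity ratio; 0.5% DMSO vehicle.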
HTT cytoprotect = Huntington cell model cytoprotection by ATP luminescence; PC12 HTT-Q103 induced, cytoprotection, ATP luminescence, 40 h; 0.14% of 230,000 active; AID 1471; Potency, µM (series often up to 56.4 µM), usual class: activators; active = well fitted curve in the direction sought with a large enough effect; inconclusive = small, poorly fitted or top-dose-only effect, or another doubt; inactive = no such curve, though single readings can be large; an effect the other way counts as inactive or inconclusive; also: nearly all actives have a fitted effect of over 45% in size
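Stable PC12 Q103-GFP cells in serum-supplemented, phenol red-free DMEM; induction by tebufenozide at 100 nM final; compound dose series; cell viability quantified luminescently from ATP.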
HttQ103 aggreg = inhibitors of mutant huntingtin aggregate formation in PC12 cells; PC12 HttQ103-GFP aggregates, Acumen cytometry, 40 h; Potency, µM (highest dose often 46.1 µM), actives largely listed as inhibitors; 1.1% of 220,000 active; AID 1688; active = well fitted curve in the direction sought with a large enough effect; inconclusive = small, poorly fitted or top-dose-only effect, or another doubt; inactive = no such curve, though single readings can be large; an effect the other way counts as inactive or inconclusive; also: nearly all actives have a fitted effect of over 60% in size
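Compounds (qHTS titration) were added to PC12 cells expressing an ecdysone-driven HTT exon 1 Q103–GFP fusion after induction with 100 nM tebufenozide. Aggregate formation was measured as GFP objects in cell lysates.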
HPGD inh = blocks human HPGD enzyme activity | 4.3% of 150,000 active | purified HPGD, NADH fluorescence kinetic, PGE2 substrate | AID 894 | P15428 | Potency, µM, hits mostly inhibitors
Target sequence (P15428 whole entry, looked up): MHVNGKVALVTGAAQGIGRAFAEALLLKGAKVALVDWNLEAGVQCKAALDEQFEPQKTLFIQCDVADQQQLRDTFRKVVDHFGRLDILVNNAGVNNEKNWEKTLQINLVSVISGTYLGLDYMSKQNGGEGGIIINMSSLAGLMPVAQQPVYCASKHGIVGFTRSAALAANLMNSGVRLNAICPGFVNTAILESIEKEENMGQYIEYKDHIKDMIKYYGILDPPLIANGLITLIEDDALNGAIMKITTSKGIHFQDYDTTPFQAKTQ
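20 nM HPGD preincubated 15 min at room temperature with compound in 50 mM Tris-HCl pH 8, 0.01% Tween 20. Started with 1 mM NAD+ and 30 uM prostaglandin E2; NADH fluorescence (360/450 nm) read 5 times over 30-s intervals, last minus first.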
ALDH1A1 block = blocks purified human ALDH1A1 activity | AID 1030 | Potency, µM (titrated, usually from 75.3 µM), most hits filed as inhibitors | Purified ALDH1A1, NADH fluorescence, propionaldehyde substrate | 7.3% of 220,000 active | P00352
Target sequence (P00352 whole entry, looked up): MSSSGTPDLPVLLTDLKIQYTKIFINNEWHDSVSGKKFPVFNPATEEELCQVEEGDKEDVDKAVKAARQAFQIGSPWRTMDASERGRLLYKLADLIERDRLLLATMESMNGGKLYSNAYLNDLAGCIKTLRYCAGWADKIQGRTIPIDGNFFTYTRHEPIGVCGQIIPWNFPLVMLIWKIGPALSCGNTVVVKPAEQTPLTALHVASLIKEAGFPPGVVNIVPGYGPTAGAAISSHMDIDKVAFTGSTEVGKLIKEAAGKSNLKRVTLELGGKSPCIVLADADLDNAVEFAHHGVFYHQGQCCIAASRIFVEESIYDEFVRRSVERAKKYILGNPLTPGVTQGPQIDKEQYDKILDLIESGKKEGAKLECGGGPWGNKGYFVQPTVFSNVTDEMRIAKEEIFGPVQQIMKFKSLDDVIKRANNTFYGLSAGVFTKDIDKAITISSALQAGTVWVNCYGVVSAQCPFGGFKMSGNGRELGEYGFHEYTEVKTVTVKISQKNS
JMJD2E inh = JMJD2E (human) inhibition | B2RXH2 | JMJD2E catalytic domain, FDH-coupled NADH fluorescence (FDH is formaldehyde dehydrogenase) | Potency, µM (top dose mostly 57.1 µM), usual class: inhibitors | 1.6% of 230,000 active; also: nearly all actives have a fitted effect of over 50% in size
Of the large screens only hits and unclear results are named; the others gave an inactive call. Unless noted, calls follow the shape of the dose curve; as a rule, active = well fitted inhibition curve with a large enough effect (not every such curve was filed as active); inconclusive = small, poorly fitted or top-dose-only effect, or another doubt; inactive = no such curve, though single readings can be large or run the other way.

N#C/C(=C\c1cc(Cl)cc(Cl)c1)c1cccnc1	none (no result: LMNA splice mod, HttQ103 aggreg, HPGD inh, JMJD2E inh)
CCCS(=O)(=O)NCCc1csc(-c2cccnc2)n1	none (no result: LMNA splice mod, HttQ103 aggreg, HPGD inh, ALDH1A1 block, JMJD2E inh)
N#Cc1c(NC(=O)c2ccccc2)sc2c1CCCCC2	HPGD inh inconclusive, ALDH1A1 block inconclusive, JMJD2E inh inconclusive
CN(C(=O)COC(=O)CNC(=O)c1ccc(Cl)cc1Cl)c1ccccc1	none (no result: HPGD inh)
O=C(NC(=S)NCc1ccccc1)c1ccccc1F	ALDH1A1 block 31.6µM
O=c1[nH]c2c(s1)C(c1ccc(O)cc1)C1C3CCC(C3)C1S2 (configuration not stated)	HPGD inh inconclusive, ALDH1A1 block 11.2µM
O=C(Nc1ccccc1)C1Cc2ccccc2CN1C(=O)c1ccco1 (configuration not stated)	none
O=C1CCCC(O)=C1N=Nc1cccc(S(=O)(=O)N2CCOCC2)c1	none (no result: LMNA splice mod, HPGD inh, ALDH1A1 block)
S=C(NC1CCCCC1)N1CCOCCOCCN(C(=S)NC2CCCCC2)CCOCC1	none (no result: LMNA splice mod, HPGD inh, ALDH1A1 block)
Cc1ccc(OCC(=O)NC2CCCC2)c(C)c1	LMNA splice mod inconclusive, HPGD inh 28µM
CC(CN(C)C)NC(=O)c1ccc(-n2c(=O)c(=O)[nH]c3ccccc32)cc1 (configuration not stated)	none (no result: LMNA splice mod, HTT cytoprotect, HttQ103 aggreg, JMJD2E inh)
O=C(COc1ccc2ccccc2c1)NC1CC1	HttQ103 aggreg inconclusive, HPGD inh 32µM
COc1ccccc1CNC(=O)C1CCN(S(=O)(=O)c2ccc3c(c2)OCCCO3)CC1	none
COc1ccc(N2C(=O)CC(Sc3nc(C)cc(C)c3C#N)C2=O)cc1 (configuration not stated)	ALDH1A1 block inconclusive, JMJD2E inh inconclusive
COc1ccc(CCNC(=O)C(=O)c2c[nH]c3ccccc23)cc1	none (no result: LMNA splice mod, HttQ103 aggreg, HPGD inh, JMJD2E inh)
CO[C@@H]1/C=C\O[C@]2(C)Oc3c(C)c(O)c4c(O)c(c(CN5CCN(C)CC5)c(O)c4c3C2=O)NC(=O)/C(C)=C\C=C[C@@H](C)[C@@H](O)[C@H](C)[C@@H](O)C(C)[C@H](OC(C)=O)[C@@H]1C (some centres not stated)	none (no result: LMNA splice mod, HTT cytoprotect, HttQ103 aggreg, JMJD2E inh)
CC1(C)Cc2c(sc3c2c(=N)n(Cc2ccco2)c(=O)n3Cc2ccc(Cl)cc2)CO1	HttQ103 aggreg 18µM, ALDH1A1 block inconclusive
Cn1c(N)c(C(=O)COC(=O)c2cc(-c3ccco3)nc3ccccc23)c(=O)n(Cc2ccccc2)c1=O	HTT cytoprotect 10µM, HPGD inh inconclusive, ALDH1A1 block inconclusive, JMJD2E inh inconclusive
NNC(=O)CCSc1ccccc1	none (no result: LMNA splice mod, HttQ103 aggreg, JMJD2E inh)
CC(C)C[C@H](NC(=O)[C@@H](Cc1c[nH]c2ccccc12)NC(=O)[C@@H](Cc1ccc(O)cc1)NC(=O)[C@@H](CO)NC(=O)[C@@H](Cc1c[nH]c2ccccc12)NC(=O)C(Cc1cnc[nH]1)NC(=O)C1CCC(=O)N1)C(=O)N[C@@H](CCCN=C(N)N)C(=O)N1CCC[C@@H]1C(=O)NCC(N)=O (some centres not stated)	none (no result: LMNA splice mod, HPGD inh, ALDH1A1 block, JMJD2E inh)
CCCC[C@@H]1C[C@H]1C(NC(=O)c1ccccc1)c1ccccc1C(F)(F)F (some centres not stated)	none (no result: LMNA splice mod, HttQ103 aggreg)
CCOC(=O)c1c(C)oc2c1c(C(c1ccccc1)N1CCOCC1)c(O)c1ccccc12 (configuration not stated)	HPGD inh inconclusive, ALDH1A1 block 3.5µM
O=[N+]([O-])c1ccccc1/C=C/C=N/n1c(-c2ccccc2)n[nH]c1=S	LMNA splice mod inconclusive, HttQ103 aggreg inconclusive, HPGD inh 7.1µM, ALDH1A1 block inconclusive (no result: HTT cytoprotect)
O=S(=O)(c1ccc(N=C2NN=C(c3cc(F)ccc3F)CS2)cc1)N1CCOCC1	ALDH1A1 block 28.2µM (no result: LMNA splice mod, HPGD inh)
CCC(C)NC(=O)c1nc2c(nnn2Cc2ccccc2Cl)c(=O)[nH]1 (configuration not stated)	LMNA splice mod inconclusive (no result: HPGD inh)
COCCNC(=O)c1ccc(C(=O)C(=O)c2ccccc2)cc1	HPGD inh 14µM
C[C@H](CN(C)C)C(O)(c1ccccc1)c1ccccc1	none (no result: LMNA splice mod, HttQ103 aggreg, JMJD2E inh)
COc1ccc(C(=O)NCCSC2CCCCC2)cc1	ALDH1A1 block 3.5µM
CSc1ccc(S(=O)(=O)NCCCOC(C)C)cc1	ALDH1A1 block inconclusive (no result: LMNA splice mod, HPGD inh)
CCOc1ccccc1O[C@@H](c1ccccc1)[C@@H]1CNCCO1	ALDH1A1 block inconclusive, JMJD2E inh inconclusive (no result: LMNA splice mod)
Cc1ccc(C)c(N2CCN(C(=O)c3ccccc3Br)CC2)c1	none
Cc1[nH]nc(N=CC2=C(O)CC(c3ccco3)CC2=O)c1-c1ccc(Cl)cc1 (configuration not stated)	ALDH1A1 block inconclusive
CS(=O)(=O)N1N=C(c2cccs2)CC1c1ccco1 (configuration not stated)	ALDH1A1 block 20µM, JMJD2E inh inconclusive (no result: LMNA splice mod, HPGD inh)
Cc1cc(C)c2nc(N3CCC(C(=O)N4CCCC4)CC3)sc2c1	LMNA splice mod inconclusive, HPGD inh 13µM
COc1ccc(-c2nc3sc(CCNC(=O)Cc4ccccc4)c(C)n3n2)cc1	none (no result: HTT cytoprotect, HttQ103 aggreg, HPGD inh, ALDH1A1 block, JMJD2E inh)
Cc1cc[n+](-c2nc3ccccc3nc2[N-]S(=O)(=O)c2ccccc2)cc1	HttQ103 aggreg inconclusive, ALDH1A1 block inconclusive (no result: HPGD inh)
CSc1nsc(/C=C/Nc2ccc(C(=O)O)cc2)c1C#N	ALDH1A1 block 10µM, JMJD2E inh 22.4µM (no result: HPGD inh)
COc1ccc(CCNc2cc(N3CCN(C(=O)c4ccc(C)cc4)CC3)ccc2[N+](=O)[O-])cc1OC	LMNA splice mod inconclusive, ALDH1A1 block 8.91µM
COc1cccc(-c2noc(C3CCCN(C(=O)Cc4ccccc4)C3)n2)c1 (configuration not stated)	ALDH1A1 block 13µM
O=c1c2nnn(Cc3ccccc3)c2ncn1C/C=C/c1ccccc1	HPGD inh 14.1µM
CN(C)c1ccc(C(=S)N2CCN(c3ccc([N+](=O)[O-])cc3)CC2)cc1	ALDH1A1 block 1µM (no result: LMNA splice mod, HPGD inh)
Cc1ccc(-n2cccn2)cc1	none (no result: HPGD inh)
COC(=O)c1ccccc1NC(=O)CSc1nnnn1C1CCCCC1	ALDH1A1 block inconclusive
O=C1c2cccc3c([N+](=O)[O-])ccc(c23)C(=O)N1c1ccccn1	HPGD inh 28µM
COC(=O)c1ccc(NS(=O)(=O)c2cccc3cccnc23)cc1	none
COc1ccc(C(=O)NCc2ccccc2OC)cc1	none
CC(C)c1onc(C(=O)N2CCCCC2)c1[N+](=O)[O-]	HPGD inh 14.1µM, ALDH1A1 block inconclusive
Cc1ccc2nc(N3CCOCC3)c(C=O)c(=O)n2c1	ALDH1A1 block 25.1µM (no result: LMNA splice mod, HPGD inh)
CCOc1ccc2nc(NC(=O)c3ccc(OCC4CCCO4)cc3)sc2c1 (configuration not stated)	HPGD inh inconclusive, ALDH1A1 block inconclusive, JMJD2E inh inconclusive (no result: HTT cytoprotect)
Cn1cc(Cl)c(C(=O)NC(=S)Nc2sc3c(c2C#N)CCCCC3)n1	HPGD inh 10µM, ALDH1A1 block inconclusive
CCCCCCC(=O)Nc1nc(C)c(-c2csc(Nc3cc(Cl)ccc3C)n2)s1	ALDH1A1 block inconclusive
